Experiment [1] deals with Estrogen receptor (Homo sapiens) (UniProt P03372). Nature of the experiment: CCTE_Deisenroth_AIME_96WELL_LUC_Active: CCTE's 96-well Estrogen Receptor Transactivation Assay with AIME metabolic competence (ERTA luciferase; metabolism positive), Deisenroth Lab (AID 2284023). The gist of the method: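 Metabolism-positive mode: induced rat hepatic S9 in alginate microspheres conditions test solutions (0.002 - 200 uM, 10 points) for 2 hours. VM7Luc4E2 ER luciferase reporter cells then exposed 24 h; positive-direction fit against 17beta-estradiol, n=4 typical.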
Chain of Estrogen receptor (Homo sapiens) (P03372 whole entry, looked up): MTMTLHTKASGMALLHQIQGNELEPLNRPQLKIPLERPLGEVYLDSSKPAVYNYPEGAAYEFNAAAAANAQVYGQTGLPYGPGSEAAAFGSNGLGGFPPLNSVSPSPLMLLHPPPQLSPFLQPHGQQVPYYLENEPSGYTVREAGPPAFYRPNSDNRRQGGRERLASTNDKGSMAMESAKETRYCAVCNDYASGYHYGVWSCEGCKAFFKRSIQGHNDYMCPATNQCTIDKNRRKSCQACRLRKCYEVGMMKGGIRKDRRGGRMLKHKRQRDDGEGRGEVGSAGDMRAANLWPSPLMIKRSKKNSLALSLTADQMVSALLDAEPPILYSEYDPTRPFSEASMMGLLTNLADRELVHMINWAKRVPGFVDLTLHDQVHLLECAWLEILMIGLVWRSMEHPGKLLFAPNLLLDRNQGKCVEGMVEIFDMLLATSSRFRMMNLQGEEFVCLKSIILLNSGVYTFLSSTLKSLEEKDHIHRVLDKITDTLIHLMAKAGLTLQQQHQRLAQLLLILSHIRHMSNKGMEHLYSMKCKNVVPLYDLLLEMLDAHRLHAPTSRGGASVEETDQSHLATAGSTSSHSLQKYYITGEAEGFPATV

Experiment [2] shares this target. The experiment in a line: CCTE_Deisenroth_AIME_96WELL_LUC_Inactive: CCTE's 96-well Estrogen Receptor Transactivation Assay without AIME metabolic competence (ERTA luciferase; metabolism negative), Deisenroth Lab (AID 2284025). The method in brief:
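Metabolism-negative arm: chemicals (0.002–200 uM, 10 points) incubated 2 h with alginate-water microspheres, then medium moved onto VM7Luc4E2 cells for 24 h luciferase read-out. Positive direction vs 17beta-estradiol; n≥4 experiments.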

Inconclusive results are not listed. Active and inactive are the calls of the source. Rule for the calls: active = hit-call score of the fitted dose curve at least 0.9, where 1 is the maximum; inconclusive = response in the unintended direction; inactive = score below 0.9.

As for `C(#Cc1ccccc1)c1ccccc1`, the AC50 in experiment [1] was 32.3 µM (active); in experiment [2] it was 28.5 µM (active).

The term AC50 denotes the concentration giving half of the maximal activity seen.

These data come from PubChem BioAssay (EPA / NIEHS).
